Several values for one entry are separate records, joined by “and”; a condition that tells them apart may be missing. Equal values may be shown once. Records with an inconclusive call do not appear. A call without a number means that no potency is given here. Some structures have more than one record in an assay (separate samples or runs), and their calls can disagree. Activity calls are given as the source filed them. The call rests on the fitted dose curve.
Legend:
[1] = Cytotoxicity counterscreen for inhibitors of SARS-CoV-2 cell entry (AID 1645845); conditions: cell viability (SARS-CoV-2 entry assay cells); series mostly up to 57.1 µM; further: nearly all actives have a fitted effect of over 50% in size
In short: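 Counterscreen run in the same HEK293-ACE2 line as the pseudotyped-particle entry assay, without particles. Viability after 48 h at 37 C was read as ATP luminescence, scaled between cell-containing and cell-free wells.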

[2] = Primary qHTS to identify inhibitors of SARS-CoV-2 cell entry (AID 1645846); conditions: SARS-CoV-2 pseudovirus cell entry assay, luminescence; activity change, negative = inhibition: at 57.1 µM (top of the series) unless noted; series mostly up to 57.1 µM; further: nearly all actives have a fitted effect of over 45% in size
In short: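 Data are normalized to wells receiving SARS-CoV-2-S pseudoparticles and those given bald particles. Entry signal was luciferase luminescence in stable hACE2 Expi293F cells, 48 hr post-infection, after 1 hr compound pretreatment.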
Potency means the concentration at half of the fitted maximal effect.

Compound | Potency [1] | Potency [2] | activity change, negative = inhibition [2]
CC(C)(CO)[C@@H](O)C(=O)NCCCO | inactive | inactive | –
C[N+]1(C)[C@@H]2CC(OC(=O)[C@H](CO)c3ccccc3)C[C@H]1[C@@H]1O[C@@H]12 (some centres undefined) | inactive | inactive | –
COc1c(N2C[C@@H]3CCCN[C@@H]3C2)c(F)cc2c(=O)c(C(=O)O)cn(C3CC3)c12 | inactive | – | -24.8%
Oc1ccc(OCc2ccccc2)cc1 | inactive | inactive and 3.16 µM (active) | –
CC(=O)OCC1=C(C(=O)O)N2C(=O)[C@@H](NC(=O)Cc3cccs3)[C@H]2SC1 | inactive | – | 1.38%
CCCCN(CCCC)CCCOC(=O)c1ccc(N)cc1 | inactive | – | -17.6%
O=C(O)C[C@H](O)C[C@H](O)/C=C/c1c(C2CC2)nc2ccccc2c1-c1ccc(F)cc1 | inactive | – | -3.35%
N#C[C@H]1C[C@H]2C[C@@H]2N1C(=O)[C@@H](N)C12CC3CC(CC(O)(C3)C1)C2 | inactive | – | -17.5%
O=C(O)CN(CCN(CC(=O)O)CC(=O)O)CCN(CC(=O)O)CC(=O)O | inactive | inactive | –
COc1ccc2cc1Oc1cc3c(cc1OC)CC[N+](C)(C)[C@H]3Cc1ccc(cc1)Oc1c(OC)c(OC)cc3c1[C@@H](C2)[N+](C)(C)CC3 | inactive | inactive | –
Cn1c(=O)c2[nH]cnc2n(C)c1=O | inactive | – | -18.5% and -12.1%
CCOc1ccc(NS(=O)(=O)c2ccc(N)cc2)nn1 | inactive | – | -12.4%
O=C(CCOCCOCCOCCOCCC(=O)Nc1c(I)cc(I)c(C(=O)O)c1I)Nc1c(I)cc(I)c(C(=O)O)c1I | inactive | inactive | –
CO/N=C(/C(=O)N[C@@H]1C(=O)N2C(C(=O)OCOC(=O)C(C)(C)C)=C(C)CS[C@H]12)c1csc(N)n1 | inactive | – | -24.9%
C[C@]12CCC(=O)C=C1CC[C@H]1[C@@H]3CC[C@](O)(C(=O)CO)[C@@]3(C)C[C@H](O)[C@@]12F | inactive | – | -15.9%
Cc1cc2nc3c(=O)[nH]c(=O)nc-3n(C[C@H](O)[C@H](O)[C@H](O)CO)c2cc1C | inactive | inactive | –
O=c1[nH]c(=O)n([C@H]2CCCO2)cc1F | inactive | inactive | –
CCc1cccc(CC)c1NC(=O)CN(CC(=O)O)CC(=O)O | inactive | inactive | –
CC(CCc1ccccc1)NCC(O)c1ccc(O)c(C(N)=O)c1 (centres undefined) | inactive | – | -28.2%
CCCCCCCCCCC[C@@H](C[C@@H]1OC(=O)[C@H]1CCCCCC)OC(=O)[C@H](CC(C)C)NC=O | inactive | – | 0.353%
CCCCC(CC)COC(=O)c1ccccc1O (centres undefined) | inactive | inactive | –
CN1C[C@H](C(=O)N[C@]2(C)O[C@@]3(O)[C@@H]4CCCN4C(=O)[C@H](Cc4ccccc4)N3C2=O)C=C2c3cccc4[nH]cc(c34)C[C@H]21 | inactive | – | -28.9%
CCOC(=O)C1=C(C)NC(C)=C(C(=O)OC)C1c1cccc([N+](=O)[O-])c1 (centres undefined) | inactive | inactive | –
CC(=O)SCC(CC(=O)c1ccc(C)cc1)C(=O)O (centres undefined) | inactive | inactive | –
CN(C)c1ccc2nc3ccc(=[N+](C)C)cc-3sc2c1 | 7.08 µM (active) | 8.91 µM (active) and 7.08 µM (active) | –
CCCCC[C@H](O)/C=C/[C@@H]1[C@H]2C/C(=C/CCCC(=O)O)O[C@H]2C[C@H]1O | inactive | – | -21%
Cc1oc(=O)oc1COC(=O)[C@@H]1N2C(=O)[C@@H](NC(=O)[C@H](N)c3ccccc3)[C@H]2SC1(C)C | inactive | inactive | –
